HTT cytoprotect – protects HTT-Q103 PC12 cells, measured by ATP; Potency, µM (doses to about 56.4 µM), usual class: activators; actives 0.14% (n = 230,000); AID 1471; PC12 HTT-Q103 induced, cytoprotection, ATP luminescence, 40 h; active = well fitted curve in the direction sought with a large enough effect; inconclusive = small, poorly fitted or top-dose-only effect, or another doubt; inactive = no such curve, though single readings can be large; an effect the other way counts as inactive or inconclusive; note: nearly all actives have a fitted effect of over 45% in size
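ATP quantification (ATPlite) reports survival of PC12 cells in which tebufenozide, 100 nM final, switches on Htt exon 1 with 103 glutamines linked to GFP; compounds are titrated.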
CBFb RUNX1 block – CBF-beta/RUNX1 interaction disruption; Q01196+Q13951; AlphaScreen CBFb-His/RUNX1-biotin binding, biochemical; Potency, µM (series often up to 59.8 µM), hits mostly inhibitors; 230,000 tested, under 10 active; AID 1477; active = well fitted curve in the direction sought with a large enough effect; inconclusive = small, poorly fitted or top-dose-only effect, or another doubt; inactive = no such curve, though single readings can be large; an effect the other way counts as inactive or inconclusive
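CBFb-His/RUNX1-biotin, 30 nM each, preincubated 20 min RT; compound 15 min RT; Ni + streptavidin beads 50 ng each, 90 min RT; AlphaScreen read.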
HPGD inh – inhibitors of human 15-hydroxyprostaglandin dehydrogenase (HPGD) | purified HPGD, NADH fluorescence kinetic, PGE2 substrate | Potency, µM, usual class: inhibitors | actives 4.3% (n = 150,000) | AID 894
Target sequence (P15428 whole entry, looked up): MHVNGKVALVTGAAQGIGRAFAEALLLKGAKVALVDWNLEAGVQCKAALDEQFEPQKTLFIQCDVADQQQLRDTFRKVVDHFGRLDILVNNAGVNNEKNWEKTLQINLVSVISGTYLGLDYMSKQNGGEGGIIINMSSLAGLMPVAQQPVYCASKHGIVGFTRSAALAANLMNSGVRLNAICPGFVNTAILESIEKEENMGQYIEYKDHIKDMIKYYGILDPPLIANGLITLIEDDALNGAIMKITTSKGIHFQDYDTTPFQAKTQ
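20 nM HPGD preincubated 15 min at room temperature with compound in 50 mM Tris-HCl pH 8, 0.01% Tween 20. Started with 1 mM NAD+ and 30 uM prostaglandin E2; NADH fluorescence (360/450 nm) read 5 times over 30-s intervals, last minus first.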
HTT aggregate – reduces HttQ103-GFP aggregates in PC12 cells; AID 1688; PC12 HttQ103-GFP aggregates, Acumen cytometry, 40 h; Potency, µM (highest dose often 46.1 µM), hits mostly inhibitors; actives 1.1% (n = 220,000); active = well fitted curve in the direction sought with a large enough effect; inconclusive = small, poorly fitted or top-dose-only effect, or another doubt; inactive = no such curve, though single readings can be large; an effect the other way counts as inactive or inconclusive; note: nearly all actives have a fitted effect of over 60% in size
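Quantitative HTS on tebufenozide-induced (100 nM) PC12 cells stably expressing polyQ103 Huntingtin exon 1–GFP. Reduction of bright GFP aggregates, detected by laser scanning cytometry after lysis, identified actives across the titration.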
ALDH1A1 inh – ALDH1A1 (human) enzyme inhibition; P00352; actives 7.3% (n = 220,000); Purified ALDH1A1, NADH fluorescence, propionaldehyde substrate; Potency, µM (titrated, usually from 75.3 µM), most hits filed as inhibitors
JMJD2E inh – JMJD2E (human) inhibition | B2RXH2 | JMJD2E catalytic domain, FDH-coupled NADH fluorescence (FDH is formaldehyde dehydrogenase) | Potency, µM (titrated, usually from 57.1 µM), hits mostly inhibitors | actives 1.6% (n = 230,000); note: nearly all actives have a fitted effect of over 50% in size
Target sequence (B2RXH2 1-337 limits assumed): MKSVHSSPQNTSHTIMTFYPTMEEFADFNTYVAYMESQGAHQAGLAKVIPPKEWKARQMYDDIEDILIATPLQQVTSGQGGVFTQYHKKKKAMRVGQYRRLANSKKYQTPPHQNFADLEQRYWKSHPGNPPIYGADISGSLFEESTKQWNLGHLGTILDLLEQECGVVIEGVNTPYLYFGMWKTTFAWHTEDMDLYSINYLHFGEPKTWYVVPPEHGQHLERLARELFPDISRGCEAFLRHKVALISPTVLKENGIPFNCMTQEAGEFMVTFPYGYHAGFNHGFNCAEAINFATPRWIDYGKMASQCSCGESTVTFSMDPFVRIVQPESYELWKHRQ
Hits are given with their value; 0 = inactive; ? = inconclusive; - = not tested or not shown; ! = not active in a repeat; [ ] = remark or other dose. The list is not random: actives were taken first. Their share in the collection is about 9.8%. Unless noted, calls come from the whole dose curve; as a rule, active = well fitted inhibition curve with a large enough effect (not every such curve was filed as active); inconclusive = small, poorly fitted or top-dose-only effect, or another doubt; inactive = no such curve, though single readings can be large or run the other way.

SMILES | HTT cytoprotect | CBFb RUNX1 block | HPGD inh | HTT aggregate | ALDH1A1 inh | JMJD2E inh
CCCc1noc2c1/C(=N\O)CC(CC(C)SCC)C2 (stereo unspecified) | 0[10 µM] | 0 | 8.91µM | 0 | ? | 0
O=c1[nH]c(=S)c2[nH]c(=O)n(-c3ccccc3)c2[nH]1 | 0[10 µM] | - | 0 | - | 0[13.5 µM] | -
CCOC(=O)N1CCN(C(=O)C(C)(C)Oc2ccc(Cl)cc2)CC1 | 0 | 0 | 0 | 0 | ? | 0
COC(=O)CCCC1=CC2=C(c3ccccc3)C(=O)C(C)(OC(=O)C3CCCC3)C(=O)C2=CN1CC1CC1 (stereo unspecified) | 0[10 µM] | 0[13.1 µM] | 0 | 0[9.22 µM] | 0[13.5 µM] | 11µM!
CCOC(=O)C1CCCN(c2nnnn2-c2ccccc2)C1 (stereo unspecified) | 0[10 µM] | 0 | 0 | 0 | 7.1µM | 0
Cc1cc(C)c(-n2nnnc2SC(C)C)c(C)c1 | 0[10 µM] | 0 | 0 | 0 | 0 | 0
CCN(CC)c1ccc(/C=N/NC(=O)Cc2cccs2)c(O)c1 | 0[10 µM] | 0 | ? | 25µM | ? | 0
CC1=C(C(=O)Nc2ccc([N+](=O)[O-])cc2)C(c2cccc(C(F)(F)F)c2)NC(=S)N1c1ccccc1 (stereo unspecified) | 0 | 0 | 0 | ? | 14µM | 0
O=S(=O)(c1cccc(-c2nnc3n2CCCCC3)c1)N1CCCC1 | 0 | 0 | - | 0 | 0 | 0
COc1ccc(N2CCN(C(=O)c3ccc(C(C)(C)C)cc3)CC2)cc1 | 0 | 0 | 0 | ? | 8.91µM | ?
CCNc1ccc(Br)cc(C(=O)/C=C/c2ccc3c(c2)OCO3)c1=O | 0 | ? | ? | ? | 18µM | 14µM
Cc1cc2nc(SCC(=O)Nc3ccccc3C(=O)O)[nH]c2cc1C | 0[10 µM] | 0 | - | 0 | 0 | 0
COc1ccc(/C=C2\C(=O)ON=C2c2cccc([N+](=O)[O-])c2)cc1 | 0 | 0 | - | 0 | 17.8µM | 0
O=C(C1CCCCC1)N1CCC(n2nnc3ccccc32)CC1 | 0[10 µM] | 0 | 0 | 0 | 14µM | 0
S=C(c1ccc(Br)cc1)N1CCN(Cc2ccccc2)CC1 | 0 | 0 | 31.6µM | 0 | ? | 0
CC(C)c1cc(NC(=O)CCl)on1 | 0[10 µM] | 0 | - | 0 | 1.6µM | 0
O=[N+]([O-])c1cccc(-c2cnc3ccccc3n2)c1 | 0[10 µM] | 0 | - | 0[9.22 µM] | - | 0
COc1cccc(/C=C(/C#N)c2ccc(F)cc2)c1OCc1cccc(C(=O)O)c1 | 0[10 µM] | 0 | ? | 0 | 13µM | 0
COc1ccc(C(=O)/C=C/Nc2cccc(O)c2)cc1 | 0 | 0 | ? | 0 | 11µM | ?
O=S(=O)(Nc1cccc(-c2nnco2)c1)c1ccc(F)cc1F | 0[10 µM] | 0 | - | 0[9.22 µM] | 0 | 0
[O-][N+]1(CC[N+]2([O-])CCCCC2)CCCCC1 | 0[10 µM] | - | 0 | - | 0[13.5 µM] | -
COc1ccc(NC(=S)NN(C)C(=S)Nc2ccc(OC)cc2)cc1 | - | 0 | 0 | 0 | ? | 0
Cc1ccc(NC(=O)c2cc(N3C(=O)C4CC=CCC4C3=O)ccc2N2CCOCC2)cc1Cl (stereo unspecified) | 0 | 0 | 0 | ? | 28µM | 0
O=C(/C=C1\NC2(CCCC2)Cc2ccccc21)C(=O)N/N=C/c1ccccc1O | - | 0 | 0 | 0 | 4.5µM | 0
CCOC(=O)c1sc(S(C)(=O)=O)c2c1CC(C)(C)C/C2=N/O | 0[10 µM] | 0 | - | 0[9.22 µM] | ? | 0
SMILES | HTT cytoprotect | CBFb RUNX1 block | HPGD inh | HTT aggregate | ALDH1A1 inh | JMJD2E inh
CCOC(=O)c1c(C)oc(NC(=O)COc2ccc(Cl)cc2C)c1C#N | 0 | 0 | 31.6µM | 0 | ? | 0
NN1C(=O)/C(=C\c2ccco2)SC1=S | 0[10 µM] | - | - | 0[9.22 µM] | 1.3µM | ?
Cc1ccc(SCC(=O)Nc2ccc(-c3nnc(-c4ccco4)o3)cc2)cc1 | 0 | 0 | 0 | 0 | 0 | ?
NS(=O)(=O)c1ccc(NC(=O)COC(=O)C2CC(=O)N(Cc3ccccc3)C2)cc1 (stereo unspecified) | ? | 0 | - | 0 | 0 | 0
O=C1C(=Cc2cccs2)C(=O)c2ccccc21 | 0[10 µM] | 0 | ? | ? | ? | 0
Oc1ccc(C2=NNC(=NCc3ccc4c(c3)OCO4)SC2)c(O)c1 | 0[1.9 µM] | ? | ? | ? | ? | ?
Cc1onc(-c2ccccc2Cl)c1C(=O)Nc1ccc(-n2nncc2C(C)(C)C)cc1 | 0[0.074 µM] | 0 | 0 | 0 | ? | 0
COc1ccc(-c2csc(NC(=O)c3cc(=O)c4ccccc4o3)n2)cc1OC | 0 | 0 | - | 0 | 0 | 0
CCOc1ccc(-n2c(-c3ccc(OC)cc3)c[n+]3c2CCCCC3)cc1 | 0[1.9 µM] | 0 | 0 | 7.94µM | 0 | 0
COC(=O)c1ccc(CSc2nc3scc(-c4cccs4)c3c(=O)[nH]2)o1 | 0[10 µM] | 0 | ? | 0 | ? | 0
CCCCCOC(=O)CSc1nc2c(c(=O)[nH]c(=O)n2C)n1CCc1ccccc1 | 0[1.9 µM] | 0 | 25.1µM | 0 | 25.1µM | 0
O=S(=O)(c1ccc(Cl)cc1)N1CCN(Cc2ccc(O)c3ncccc23)CC1 | - | 0 | - | 5.01µM | 0 | 25.1µM
O=C(CCNc1ccc(F)cc1)c1ccco1 | 0 | 0 | 0 | 0 | 1.4µM | 0
COc1cc(NC(=S)Nc2ccc(Br)cc2Cl)c(OC)cc1Cl | 0[10 µM] | 0 | 0 | 0 | 28.2µM | 0
Cc1ccc(/C=C/C(=O)NCc2ccncc2)cc1 | 0[10 µM] | 0 | - | 0 | 0 | ?
CC(=O)c1cccc(NC(=S)NC(=O)c2ccc(C)cc2Cl)c1 | 0 | 0 | - | 0[9.22 µM] | 8.9µM | 0
Cc1ccc(-n2nnnc2SCC(=O)NC2CCCc3ccccc32)cc1 (stereo unspecified) | 0[10 µM] | 0 | 0 | 0 | 7.9µM | 0
O=c1c2ccccc2c(-c2ccccc2)nn1-c1cc(Cl)cc(Cl)c1 | 0[10 µM] | 0 | - | 0[9.22 µM] | - | 0
Cc1ccc(SCC(=O)N=C2NC(=O)CS2)cc1 | 0 | 0 | - | 0 | 0 | 0
NNC(=O)c1ccc(Cn2cc(Br)cn2)cc1 | - | 0 | 0 | 0 | 5.6µM | ?
CS(=O)(=O)c1nc(-c2cccs2)cc(C(F)(F)F)n1 | 0 | 0 | ? | 7.08µM | ? | ?
C=C(C)CNC(=S)Nc1cccc(N)n1 | 0[10 µM] | 0 | - | 0 | ? | 0
O=C(/C=C/c1c(Cl)nc2ccccn12)N1CCCCC1 | 0 | 0 | - | 0 | 11µM | 0
CNC(=O)c1cc(NC(=O)CCn2nc(-c3ccccc3)c3ccccc3c2=O)ccc1OC | 0[10 µM] | 0 | - | 0[9.22 µM] | 0 | 0
Cn1c(=O)c2c(nc(NCc3ccco3)n2CCc2ccccc2)n(C)c1=O | 0 | 0 | 0 | 12.6µM | 0 | 0
O=C(Cn1ncc(Cl)c(Cl)c1=O)NCC1CCCCC1 | - | 0 | 0 | ? | 22.4µM | 0

Assay outcomes deposited in PubChem by National Center for Advancing Translational Sciences (NCATS).
